These results are taken from PubChem BioAssay (NCI).

Holding throughout (assay): NCI-60 one-dose screen, 48 h (100 = growth as untreated, 0 = no growth, -100 = all killed)
One test relates to SK-MEL-2 melanoma. As to conditions: 10 µM unless noted.
The test system of another test is EKVX NSCLC. As to conditions: 10 µM unless noted.
Another test has as its system SN12C renal. As to conditions: 10 µM unless noted.
The subject of the next test is UO-31 renal. As to conditions: 10 µM unless noted.
A further test deals with TK-10 renal. As to conditions: 10 µM unless noted.
The test system of the next test is ACHN renal. As to conditions: 10 µM unless noted.
A further test relates to CAKI-1 renal. As to conditions: 10 µM unless noted.
A further test relates to A498 renal. As to conditions: 10 µM unless noted.
The next test has as its system CCRF-CEM leukemia. As to conditions: 10 µM unless noted.
The next test deals with MOLT-4 leukemia. As to conditions: 10 µM unless noted.
A further test deals with RPMI-8226 leukemia. As to conditions: 10 µM unless noted.
For the next test, the system named is OVCAR-8 ovarian. As to conditions: 10 µM unless noted.
The next test has as its system OVCAR-5 ovarian. As to conditions: 10 µM unless noted.
Another test has as its system OVCAR-4 ovarian. As to conditions: 10 µM unless noted.
A further test concerns SK-OV-3 ovarian. As to conditions: 10 µM unless noted.
A further test concerns IGROV1 ovarian. As to conditions: 10 µM unless noted.
The subject of another test is OVCAR-3 ovarian. As to conditions: 10 µM unless noted.
In another test the test system is HS 578T breast. As to conditions: 10 µM.
For a further test, the system named is NCI/ADR-RES ovarian. As to conditions: 10 µM unless noted.
The test system of a further test is SR leukemia. As to conditions: 10 µM unless noted.

SMILES strings stand for the structures. This is part of a sample that, as a whole, favours compounds with a hit. Of some 83,000 tested, about 20% had one in any assay.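 Interpretation: 100, growth as untreated; towards 0, rising growth inhibition; 0, no net growth; 0 to -100, cell death. Compounds scoring below 10 were considered active.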 A number with no mark means an inactive call. Active and inactive are the calls of the source.

Take `C=CCN(CCOC(=O)c1ccc([N+](=O)[O-])cc1)CCOC(=O)c1ccc([N+](=O)[O-])cc1`: the growth in the test with SK-MEL-2 melanoma was 110%; in the test on EKVX NSCLC it was 96.1%; with SN12C renal it was 143%; in the test on UO-31 renal it was 69.9%; with TK-10 renal it was 114%; in the test on ACHN renal, 95%. Moreover, the growth is 86.1% with CAKI-1 renal; 95.2% with A498 renal; 94.3% in the test with CCRF-CEM leukemia; 96.2% in the test with MOLT-4 leukemia; 94.3% in the test on RPMI-8226 leukemia; 98.7% in the test on OVCAR-8 ovarian. The growth was 102% in the test on OVCAR-5 ovarian; 99.5% in the test on OVCAR-4 ovarian; 99.2% with SK-OV-3 ovarian; 88.1% with IGROV1 ovarian; 104% in the test with OVCAR-3 ovarian; 101% with HS 578T breast. The growth in the test on NCI/ADR-RES ovarian is 96.8%.

For `CC1CN(CCCOC(=O)Nc2ccc(Cl)cc2)CCN1C(C)(C)C` (stereo unspecified), the growth in the test on SK-MEL-2 melanoma was 112%; in the test on EKVX NSCLC, 96.9%; in the test on SN12C renal, 113%; with UO-31 renal, 82.9%; in the test on TK-10 renal, 99.8%; in the test on ACHN renal, 133%. In addition, the growth with CAKI-1 renal was 89.8%; with A498 renal it was 95.2%; in the test on CCRF-CEM leukemia, 90.3%; in the test with MOLT-4 leukemia it was 103%; with RPMI-8226 leukemia, 100%; with OVCAR-8 ovarian it was 104%. Further, the growth with OVCAR-5 ovarian is 105%; with OVCAR-4 ovarian, 111%; in the test with SK-OV-3 ovarian, 93.8%; with IGROV1 ovarian, 100%; in the test on OVCAR-3 ovarian it was 104%; in the test with HS 578T breast, 116%. For the same molecule, the growth in the test with NCI/ADR-RES ovarian is 99.6%.

Regarding `Oc1ccc(CCCCCCc2ccc(O)cc2)cc1`, the growth is 89.2% with SK-MEL-2 melanoma; 74.5% in the test on EKVX NSCLC; 69.6% in the test with SN12C renal; 25.6% in the test with UO-31 renal; 84.9% in the test with TK-10 renal; -4.64% (active) with ACHN renal. Moreover, the growth in the test on CAKI-1 renal is 16.8%; with A498 renal, 103%; in the test on CCRF-CEM leukemia, 18.5%; in the test with MOLT-4 leukemia, 106%; in the test on RPMI-8226 leukemia, 64.7%; with OVCAR-8 ovarian, 44.1%. Moreover, the growth is 86.1% in the test on OVCAR-5 ovarian; 50% with OVCAR-4 ovarian; 71.5% in the test with SK-OV-3 ovarian; 60.4% in the test with IGROV1 ovarian; 83.1% in the test with OVCAR-3 ovarian; 103% with HS 578T breast. For the same molecule, the growth with NCI/ADR-RES ovarian was 33.3%.

Consider `CCCCCCCCCCCC1=NC(C)(C)CN1C(C)(C)CO`, for which the growth with SK-MEL-2 melanoma is 49.4%; in the test with EKVX NSCLC it was 64.6%; in the test on SN12C renal, 59.8%; with UO-31 renal it was 46.7%; in the test with TK-10 renal, 70.3%; with ACHN renal it was 56.7%. For the same molecule, the growth is 63.2% in the test on CAKI-1 renal; 90.1% in the test with A498 renal; 26.6% in the test on CCRF-CEM leukemia; 74% with MOLT-4 leukemia; 1.29% (active) in the test with RPMI-8226 leukemia; 69.4% in the test with OVCAR-8 ovarian. In addition, the growth with OVCAR-5 ovarian is 73.2%; in the test with OVCAR-4 ovarian it was 64.4%; with SK-OV-3 ovarian it was 73.8%; in the test with IGROV1 ovarian it was 53.2%; in the test with OVCAR-3 ovarian it was 76.7%; with HS 578T breast, 81.2%. In the test on NCI/ADR-RES ovarian, the growth was 65%.

For `COc1ccc(CCN2COc3c([C@@H](C)CCC=C(C)C)ccc(C)c3C2)cc1OC`, the growth in the test on SK-MEL-2 melanoma was 89.4%; with EKVX NSCLC, 63.2%; in the test on SN12C renal it was 52.8%; in the test with UO-31 renal, 41.4%; in the test with TK-10 renal, 76.9%; with ACHN renal, 70%. The growth with CAKI-1 renal was 68.7%; in the test with A498 renal, 66.2%; in the test with CCRF-CEM leukemia it was 62.6%; in the test on MOLT-4 leukemia it was 48.3%; with RPMI-8226 leukemia, 28.5%; with OVCAR-8 ovarian it was 72.1%. In addition, the growth was 83% with OVCAR-5 ovarian; 39.7% in the test on OVCAR-4 ovarian; 82.6% with SK-OV-3 ovarian; 68.3% in the test with IGROV1 ovarian; 30.2% with OVCAR-3 ovarian; 76.9% in the test with HS 578T breast. In the test on NCI/ADR-RES ovarian, the growth was 44.6%.

For `CCCCCCCCCCCCCCCCCC1=NC(C)(C)CN1C(C)(C)CO`, the growth is -69% (active) with SK-MEL-2 melanoma; 27% in the test on EKVX NSCLC; 11.6% in the test with SN12C renal; -52.9% (active) with UO-31 renal; -35.1% (active) in the test with TK-10 renal; -75.6% (active) with ACHN renal. Besides, the growth in the test on CAKI-1 renal is -65.2% (active); in the test on A498 renal, 78.9%; with CCRF-CEM leukemia, -52.9% (active); in the test with MOLT-4 leukemia, -55.2% (active); in the test on RPMI-8226 leukemia it was -35.3% (active); in the test on OVCAR-8 ovarian, -80.4% (active). The growth in the test with OVCAR-5 ovarian was 37.9%; in the test with OVCAR-4 ovarian, 3.31% (active); with SK-OV-3 ovarian, -40% (active); with IGROV1 ovarian it was -83.8% (active); with OVCAR-3 ovarian it was -1.05% (active); with HS 578T breast it was 15.3%. The growth in the test with NCI/ADR-RES ovarian was -7.97% (active).

`O=C(CSc1ccc(Cl)cc1)Nc1ccc(-c2nc3ccccc3s2)c(Cl)c1`: the growth is 92.9% in the test with SK-MEL-2 melanoma; 59.6% in the test on EKVX NSCLC; 46.5% in the test with SN12C renal; 38.2% with UO-31 renal; 85.4% in the test with TK-10 renal; 54.1% in the test on ACHN renal. The growth with CAKI-1 renal was 53.5%; in the test on A498 renal it was 32.1%; in the test with CCRF-CEM leukemia, 41.6%; with MOLT-4 leukemia, 68.3%; with RPMI-8226 leukemia it was 38.5%; in the test on OVCAR-8 ovarian it was 50.8%. The growth is 99.1% in the test on OVCAR-5 ovarian; 57.6% with OVCAR-4 ovarian; 94.7% in the test with SK-OV-3 ovarian; 69.4% with IGROV1 ovarian; -10.9% (active) in the test with OVCAR-3 ovarian; 79.1% in the test with HS 578T breast. Besides, the growth in the test on NCI/ADR-RES ovarian was 62%.

For `C/C(CC(=O)NNc1ccc([N+](=O)[O-])cc1)=N\Nc1ccc([N+](=O)[O-])cc1`, the growth with SK-MEL-2 melanoma is 111%; with EKVX NSCLC, 54.1%; with SN12C renal it was 68.9%; in the test with UO-31 renal, 40%; with TK-10 renal, 93.4%; in the test on ACHN renal it was 47.5%. Further, the growth was 31.3% in the test with CAKI-1 renal; 81% in the test with A498 renal; 48.6% with CCRF-CEM leukemia; 29.2% in the test with MOLT-4 leukemia; 46.9% in the test with SR leukemia; 72.1% in the test on RPMI-8226 leukemia. For the same molecule, the growth with OVCAR-8 ovarian is 81.3%; in the test with OVCAR-5 ovarian, 48.8%; in the test on SK-OV-3 ovarian it was 90.6%; with OVCAR-3 ovarian, 73.7%; in the test with HS 578T breast it was 86.2%; with NCI/ADR-RES ovarian, 49.7%.
